Assay outcomes from PubChem BioAssay.
The list is not random: actives were taken first. Their share in the collection is about 12%.
BAZ2B inh = blocks human BAZ2B; Q9UIF8; AlphaScreen BAZ2B-H3K14Ac peptide displacement; Potency, µM (highest dose often 114 µM), most hits filed as inhibitors; 4.4% of 360,000 active; AID 504333; further: nearly all actives have a fitted effect of over 60% in size
Target sequence (Q9UIF8 whole entry, looked up): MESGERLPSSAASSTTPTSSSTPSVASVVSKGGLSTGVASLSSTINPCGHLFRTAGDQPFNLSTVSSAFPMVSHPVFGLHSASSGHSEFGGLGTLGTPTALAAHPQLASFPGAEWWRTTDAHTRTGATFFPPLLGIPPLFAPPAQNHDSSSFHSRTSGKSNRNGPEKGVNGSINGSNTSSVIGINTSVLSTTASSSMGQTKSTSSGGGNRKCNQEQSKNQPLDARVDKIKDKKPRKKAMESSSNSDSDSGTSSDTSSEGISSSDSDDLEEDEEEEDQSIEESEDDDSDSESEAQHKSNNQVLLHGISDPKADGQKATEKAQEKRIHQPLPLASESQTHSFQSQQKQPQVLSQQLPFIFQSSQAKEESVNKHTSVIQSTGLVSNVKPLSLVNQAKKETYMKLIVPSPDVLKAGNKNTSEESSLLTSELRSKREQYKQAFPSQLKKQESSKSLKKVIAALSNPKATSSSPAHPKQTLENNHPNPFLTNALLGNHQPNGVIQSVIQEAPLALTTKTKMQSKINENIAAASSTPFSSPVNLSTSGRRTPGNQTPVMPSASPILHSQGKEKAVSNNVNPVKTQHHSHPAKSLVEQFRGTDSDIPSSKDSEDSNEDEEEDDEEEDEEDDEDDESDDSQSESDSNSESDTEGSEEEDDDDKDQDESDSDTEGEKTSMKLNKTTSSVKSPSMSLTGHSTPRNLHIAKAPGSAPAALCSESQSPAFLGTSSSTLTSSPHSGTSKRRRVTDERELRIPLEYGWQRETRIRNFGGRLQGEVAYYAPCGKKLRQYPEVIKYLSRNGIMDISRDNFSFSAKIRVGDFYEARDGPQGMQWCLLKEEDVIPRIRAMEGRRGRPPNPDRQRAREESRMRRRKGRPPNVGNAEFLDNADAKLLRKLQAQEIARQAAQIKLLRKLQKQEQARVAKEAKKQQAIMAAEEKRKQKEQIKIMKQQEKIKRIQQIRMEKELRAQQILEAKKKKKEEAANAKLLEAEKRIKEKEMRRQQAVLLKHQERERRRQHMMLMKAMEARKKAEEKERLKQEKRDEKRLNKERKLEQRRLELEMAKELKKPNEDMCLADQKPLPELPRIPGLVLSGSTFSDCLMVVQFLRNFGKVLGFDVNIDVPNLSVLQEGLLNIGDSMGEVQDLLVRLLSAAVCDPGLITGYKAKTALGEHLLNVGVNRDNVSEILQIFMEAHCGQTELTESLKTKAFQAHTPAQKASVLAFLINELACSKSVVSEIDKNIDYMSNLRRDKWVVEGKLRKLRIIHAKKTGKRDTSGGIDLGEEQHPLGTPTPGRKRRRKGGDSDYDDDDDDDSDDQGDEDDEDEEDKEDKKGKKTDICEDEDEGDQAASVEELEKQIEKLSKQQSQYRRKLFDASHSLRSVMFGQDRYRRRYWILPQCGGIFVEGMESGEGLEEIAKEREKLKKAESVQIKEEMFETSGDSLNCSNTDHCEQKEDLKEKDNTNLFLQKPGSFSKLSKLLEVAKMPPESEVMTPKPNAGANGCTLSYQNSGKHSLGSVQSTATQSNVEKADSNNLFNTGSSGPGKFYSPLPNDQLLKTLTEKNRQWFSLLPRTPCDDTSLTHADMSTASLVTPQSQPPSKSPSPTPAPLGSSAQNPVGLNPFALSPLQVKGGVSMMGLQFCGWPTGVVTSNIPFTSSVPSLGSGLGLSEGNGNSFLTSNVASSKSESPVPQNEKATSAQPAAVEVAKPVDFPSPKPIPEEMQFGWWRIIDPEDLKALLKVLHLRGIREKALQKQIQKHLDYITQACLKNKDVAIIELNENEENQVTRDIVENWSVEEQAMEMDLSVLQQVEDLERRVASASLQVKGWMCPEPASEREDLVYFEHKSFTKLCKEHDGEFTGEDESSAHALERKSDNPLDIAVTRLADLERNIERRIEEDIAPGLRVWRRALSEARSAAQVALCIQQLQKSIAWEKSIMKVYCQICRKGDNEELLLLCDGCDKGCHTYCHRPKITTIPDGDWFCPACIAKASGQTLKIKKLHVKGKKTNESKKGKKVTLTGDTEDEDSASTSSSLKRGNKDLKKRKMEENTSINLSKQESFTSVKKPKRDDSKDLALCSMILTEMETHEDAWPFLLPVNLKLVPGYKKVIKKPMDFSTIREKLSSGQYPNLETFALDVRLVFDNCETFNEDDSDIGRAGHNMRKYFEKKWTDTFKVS
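AlphaScreen displacement of biotin-H3(5-23)K14Ac peptide (50 nM final) from BAZ2B (50 nM final) in PBS pH 7.4, 0.01% Tween-20; complex preformed 30 min RT, then compounds (top 110 uM) 30 min RT, beads 20 min dark.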
HP1b chromo inh = HP1-beta chromodomain-methylated histone interaction inhibition; P83916; AlphaScreen HP1-beta / biotin-H3K9me3 peptide binding; Potency, µM (highest dose often 114 µM), most hits filed as inhibitors; 0.56% of 390,000 active; AID 540317; further: nearly all actives have a fitted effect of over 70% in size
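AlphaScreen: HP1-beta (50 nM) preformed 30 min with biotin-H3(1-18)K9me3 peptide (50 nM) in PBS pH 7.4, 0.01% Tween-20. Compound added for 30 min at RT, then streptavidin donor/nickel chelate acceptor beads (10 ug/mL) for 30 min.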
JMJD2A Tudor = inhibitors of human JMJD2A Tudor domain; AlphaScreen JMJD2A-Tudor / H3K4me3 peptide binding; Potency, µM (series often up to 114 µM), actives largely listed as inhibitors; 4.4% of 390,000 active; AID 504339; further: nearly all actives have a fitted effect of over 50% in size
G9a inh = inhibitors of human histone lysine methyltransferase G9a. Q96KQ7. G9a H3K9 monomethylation, AlphaScreen, 2 h. Potency, µM (highest dose often 102 µM), hits mostly inhibitors. 8.8% of 350,000 active; further: nearly all actives have a fitted effect of over 75% in size
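G9a (20 nM) was preincubated 15 min with compound, then reacted 2 h at room temperature with 500 nM biotin-H3K9 peptide and 20 µM SAM. Monomethyl-H3K9 detected by AlphaScreen using anti-H3K9me1 antibody.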
Sfp PPTase inh = blocks B. subtilis Sfp PPTase activity; Potency, µM, hits mostly inhibitors; 3.5% of 310,000 active; AID 1490; Biochemical Sfp PPTase activity, qHTS; Q9F4F7;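 further: the enzyme is Sfp with the accession as filed and its product quenches rhodamine fluorescence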
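Reaction rates are the 30-min fluorescence difference (ex 525, em 598 nm) in wells containing 15 nM Sfp, 5 uM rhodamine-CoA and 12.5 uM BHQ-2-YbbR at pH 7.6 with 10 mM MgCl2.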
Each line names hits and unclear results; the compound was inactive in the other large screens; ! = not confirmed by another sample. The call rests on the fitted dose curve; in most records, active means well fitted curve in the direction sought with a large enough effect; inconclusive means small, poorly fitted or top-dose-only effect, or another doubt; inactive means no such curve, though single readings can be large; an effect the other way counts as inactive or inconclusive.

CN(C)c1ccc(/C=C2/C(=O)N(c3ccc([N+](=O)[O-])cc3)N=C2N2CCOCC2)cc1	BAZ2B inh 7.1µM (no result: HP1b chromo inh, JMJD2A Tudor)
COc1ccc(NS(=O)(=O)c2ccc(OC)c(N(C)S(=O)(=O)c3ccc(Cl)cc3)c2)cc1	G9a inh 50µM
CC(=O)C1=C(C)NC(SCSc2ccccc2)=C(C#N)C1c1cccnc1 (configuration not stated)	G9a inh inconclusive
COc1ccc(N2CCN(Cc3oc(CO)cc(=O)c3O)CC2)cc1	BAZ2B inh inconclusive, JMJD2A Tudor inconclusive, G9a inh inconclusive
CCN1C(=O)/C(=C/c2ccc(N3CCCC3)cc2)NC1=S	BAZ2B inh 25µM, HP1b chromo inh inconclusive, JMJD2A Tudor inconclusive, G9a inh 3.2µM
O=C(Nc1ccccc1)c1ccc(S(=O)(=O)N2CCOCC2)cc1	none
O=C(COC(=O)c1cnccn1)N=c1sccn1Cc1ccccc1Cl	G9a inh 56.2µM (no result: Sfp PPTase inh)
COC(=O)c1c(NC(=S)Nc2cc(OC)c(Cl)cc2OC)sc2c1CCCCC2	JMJD2A Tudor 50µM, Sfp PPTase inh inconclusive
OCCN1CCN(CC(O)COc2ccc(-c3ccccc3)cc2)CC1 (configuration not stated)	BAZ2B inh inconclusive
O=C(CNc1cccc2ccccc12)N/N=C/c1ccc([N+](=O)[O-])cc1	G9a inh 8.91µM
Cc1ccccc1C1c2[nH]c3ccccc3c2CCN1C(=O)c1ccc(=O)n(C)n1 (configuration not stated)	BAZ2B inh 10µM, JMJD2A Tudor inconclusive
O=C1NC2(CCCCCC2)C(=O)N1Cc1c(F)cccc1Cl	none
Cc1ccc(Nc2nnc(SCC(=O)NC3CC3)s2)cc1	G9a inh inconclusive (no result: Sfp PPTase inh)
Cc1ccc(Cl)cc1N1CCN(S(=O)(=O)c2cn(C)cn2)CC1	none
COC(=O)C1=C(C)N(c2ccc(F)c(Cl)c2)C(=O)C1	G9a inh inconclusive, Sfp PPTase inh inconclusive
CC(CNC(=O)c1ccc2nc(CCc3ccccc3)oc2c1)c1ccccc1 (configuration not stated)	none (no result: Sfp PPTase inh)
COc1ccccc1-c1n[nH]c(=S)n1-c1ccccc1	JMJD2A Tudor 7.9µM, G9a inh 2.5µM
Cc1ccc(NC(=O)CN2C(=O)S/C(=C\c3ccc(-c4cccc(C(=O)O)c4C)o3)C2=O)cc1C	BAZ2B inh 16µM, HP1b chromo inh 35µM, JMJD2A Tudor 18µM, G9a inh 18µM, Sfp PPTase inh 45µM
C/C=C/OC(=O)NC(c1ccccc1)[C@]1(C(C)=O)CCOC1=O (some centres not stated)	none (no result: BAZ2B inh, HP1b chromo inh, JMJD2A Tudor, G9a inh)
CCOc1cc(CO)cc(Br)c1OCC(=O)O	none (no result: BAZ2B inh, G9a inh, Sfp PPTase inh)
Cc1cc(C)cc(N=c2c([N+](=O)[O-])nn(-c3cccc(Cl)c3)n2O)c1	BAZ2B inh inconclusive, JMJD2A Tudor inconclusive, G9a inh 40µM
COc1ccc(C(=O)CCN2CCc3cc(OC)c(OC)cc3C2)cc1	G9a inh 13µM
C=CC[C@@H]1/C=C(\C)C[C@H](C)C[C@H](OC)[C@H]2O[C@@](O)(C(=O)C(=O)N3CCCC[C@H]3C(=O)O[C@H](/C(C)=C/[C@@H]3CC[C@@H](O)[C@H](OC)C3)[C@H](C)[C@@H](O)CC1=O)[C@H](C)C[C@@H]2OC	none (no result: BAZ2B inh, HP1b chromo inh, JMJD2A Tudor)
CCN1CCN(c2ccc(S(=O)(=O)N3CCCCC3)cc2NC(=O)c2ccc(C)o2)CC1	G9a inh 40µM (no result: Sfp PPTase inh)
CCOC(=O)Cc1c[nH]c2ccc([N+](=O)[O-])cc12	none (no result: BAZ2B inh, G9a inh, Sfp PPTase inh)
Cc1ccc(S(=O)(=O)Nc2nnc(CC(C)(C)C)s2)cc1	G9a inh 35.5µM, Sfp PPTase inh 79.4µM
Cc1nn(CCCC(=O)Nc2cccc(F)c2)c(=O)c2c1sc1ccccc12	G9a inh inconclusive (no result: Sfp PPTase inh)
C[N+](C)(C)C/C=C1/COCO1	JMJD2A Tudor inconclusive, G9a inh 50.1µM
CN(Cc1ccccc1)C(=O)c1ccc(NC(=O)Cc2ccc(NC(=O)C3CCN(C(=O)c4ccccc4)CC3)cc2)cc1	none (no result: BAZ2B inh, G9a inh, Sfp PPTase inh)
CCN(C(=O)CSc1nncs1)c1c(N)n(Cc2ccccc2)c(=O)[nH]c1=O	G9a inh 14.1µM
Cc1ccc2nc(SCc3nc4ccccc4c(=O)[nH]3)[nH]c2c1	JMJD2A Tudor inconclusive, G9a inh 40µM, Sfp PPTase inh 45µM
CCCCCCCCCCCCCCC[C@@H](O)[C@@H](N)CO	Sfp PPTase inh 45µM! (no result: BAZ2B inh)
CCCCN(C)S(=O)(=O)c1ccc(C(=O)N(CCN(C)C)c2nc3ccc(C)cc3s2)cc1	BAZ2B inh inconclusive, JMJD2A Tudor inconclusive, G9a inh 40µM
O=C(Nc1ccc(Nc2ccccc2)cc1)C1CC1	BAZ2B inh inconclusive, JMJD2A Tudor inconclusive, G9a inh 25µM
CN(C)c1cccc(C(=O)Nc2ccc(S(=O)(=O)Nc3nccs3)cc2)c1	JMJD2A Tudor inconclusive (no result: BAZ2B inh, G9a inh, Sfp PPTase inh)
O=C(NCCCn1ccnc1)C(=O)NCC1OCCN1S(=O)(=O)c1ccc2c(c1)OCCO2 (configuration not stated)	BAZ2B inh 40µM, JMJD2A Tudor inconclusive (no result: G9a inh)
O=C(c1ccc(F)cc1)N1CCN(Cc2ccccc2)CC1	none
Cc1ccccc1N1CC(=O)N(c2ccccc2C)CC1=O	none
O=[N+]([O-])c1cc([N+](=O)[O-])c2oc(-c3ccccc3)c(Br)c2c1O	BAZ2B inh 35µM, HP1b chromo inh inconclusive, JMJD2A Tudor 45µM, G9a inh 50µM
COc1ccc(NC(=O)Nc2cccc3c2O[C@@H](CN(C)CC2CCCCC2)[C@@H](C)CN([C@H](C)CO)C3=O)cc1	none (no result: BAZ2B inh, G9a inh, Sfp PPTase inh)
c1ccc(-c2nnc(-c3ccccn3)s2)nc1	BAZ2B inh inconclusive, JMJD2A Tudor inconclusive, Sfp PPTase inh 89µM
O=S(=O)(/N=C(/NS(=O)(=O)c1ccccc1)c1ccccc1)c1ccccc1	G9a inh inconclusive
CCn1c(C(C)NS(=O)(=O)c2ccc(Cl)cc2)n[nH]c1=S (configuration not stated)	JMJD2A Tudor 20µM (no result: G9a inh)
CS(=O)c1ccccc1O (configuration not stated)	none
CCOC(=O)CCCCC(=O)c1[nH]c(=O)[nH]c1CSc1nnc2c3cc(Br)ccc3n(C)c2n1	G9a inh 28.2µM, Sfp PPTase inh inconclusive (no result: HP1b chromo inh, JMJD2A Tudor)
CC(=O)Nc1ccc(NC(=O)C(c2ccccc2)N2Cc3ccccc3C2=O)cc1 (configuration not stated)	none (no result: Sfp PPTase inh)
CCc1ccc(-n2nc3cc(C)c(NC(=O)c4cccc5ccccc45)cc3n2)cc1	G9a inh inconclusive (no result: Sfp PPTase inh)
Cc1ccc(C(=O)Nc2cccc(C(=O)N3CCOCC3)c2)cc1	none
CS(=O)(=O)Cc1ccc(C(=O)NCC2(N3CCCCC3)CCCCC2)cc1	none
CCOC(=O)Cn1c(=O)oc2cc(S(=O)(=O)NCc3ccc(F)cc3)ccc21	none (no result: Sfp PPTase inh)
Cc1ccc(NC(=S)C2=C(O)c3sccc3N(C)S2(=O)=O)cc1	G9a inh 17.8µM
CC(NC(=O)/C(C#N)=C/c1ccco1)c1ccccc1 (configuration not stated)	Sfp PPTase inh 50.1µM
CCCCCCCC#Cc1ccccc1C(NC(=O)OC)C(C(=O)OC)C(=O)OC (configuration not stated)	none (no result: BAZ2B inh, HP1b chromo inh, JMJD2A Tudor, G9a inh)
